target: T1, Serine/threonine-protein kinase TAO3 (Homo sapiens) (UniProt Q9H2K8); conditions: at 10 µM
T1 sequence (whole entry): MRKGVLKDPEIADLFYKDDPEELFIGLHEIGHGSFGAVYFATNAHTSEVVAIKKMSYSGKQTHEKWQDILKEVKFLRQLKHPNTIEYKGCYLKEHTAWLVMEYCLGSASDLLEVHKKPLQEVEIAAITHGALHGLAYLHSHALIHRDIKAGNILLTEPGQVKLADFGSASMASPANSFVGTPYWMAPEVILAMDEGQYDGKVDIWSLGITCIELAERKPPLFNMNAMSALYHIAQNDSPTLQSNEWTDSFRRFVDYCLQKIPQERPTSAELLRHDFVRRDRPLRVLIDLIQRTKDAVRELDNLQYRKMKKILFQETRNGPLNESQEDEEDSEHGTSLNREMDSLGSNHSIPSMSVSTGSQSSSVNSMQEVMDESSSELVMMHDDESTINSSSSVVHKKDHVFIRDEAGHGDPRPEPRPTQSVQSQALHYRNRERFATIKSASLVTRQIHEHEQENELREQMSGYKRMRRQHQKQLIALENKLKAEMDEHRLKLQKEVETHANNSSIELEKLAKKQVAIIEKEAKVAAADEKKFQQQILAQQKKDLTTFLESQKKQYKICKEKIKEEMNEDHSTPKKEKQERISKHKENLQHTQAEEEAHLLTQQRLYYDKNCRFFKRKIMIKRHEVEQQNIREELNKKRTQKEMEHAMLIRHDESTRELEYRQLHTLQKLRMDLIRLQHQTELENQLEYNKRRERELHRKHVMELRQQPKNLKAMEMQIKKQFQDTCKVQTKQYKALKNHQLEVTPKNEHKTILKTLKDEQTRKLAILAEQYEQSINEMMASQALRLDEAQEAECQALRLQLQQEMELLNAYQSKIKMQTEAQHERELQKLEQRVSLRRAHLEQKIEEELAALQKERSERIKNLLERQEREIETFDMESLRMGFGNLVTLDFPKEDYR

SMILES	residual activity [%]
CO[C@H]1[C@@H](OC)C[C@H](C)[C@@H](OC)C2=CC(=O)C=C(NC(=O)/C(C)=C/C=C/[C@H](OC)[C@@H](OC(N)=O)/C(C)=C/[C@@H]1C)C2=O	95
O=C1NC(=O)c2c1c1c3ccccc3[nH]c1c1[nH]c3cc(Br)ccc3c21	94
CCC(=O)Nc1ccc2ncnc(Nc3cccc(Br)c3)c2c1	95
CC(C)n1cnc2c(NCc3ccccc3)nc(NCCCO)nc21	88
CCN(CC)C(=O)c1ccc(Nc2nc(OCC3CCCCC3)c3nc[nH]c3n2)cc1	16
CO[C@H]1C[C@@H]2CC[C@@H](C)[C@@](O)(O2)C(=O)C(=O)N2CCCC[C@H]2C(=O)O[C@H]([C@H](C)C[C@@H]2CC[C@@H](O)[C@H](OC)C2)CC(=O)[C@H](C)/C=C(\C)[C@@H](O)[C@@H](OC)C(=O)[C@H](C)C[C@H](C)/C=C/C=C/C=C/1C	85
COc1ccc(C(=O)Nc2sc3c(c2C(N)=O)CCCC3)cc1OC	93
COc1cc2ncnc(N3CCN(C(=O)Nc4ccc(Oc5ccccc5)cc4)CC3)c2cc1OC	77
CC(C)n1cnc2/c(=N/c3cccc(Cl)c3)nc(NCCO)[nH]c21	54
CN(C)c1ccc(/C=C2\C(=O)Nc3ccccc32)cc1	91
O=[N+]([O-])c1ccc(-c2nc(-c3ccc(F)cc3)c(-c3ccncc3)[nH]2)cc1	96
Cc1cc2ncc(-c3ccccc3)nc2cc1C	101
CC#CC(=O)Nc1cc2c(Nc3ccc(F)c(Cl)c3)ncnc2cn1	95
Nc1ccc2ncnc(NCCc3ccc(Oc4ccccc4)cc3)c2c1	92
O=C1NC(=O)/C(=C/c2ccc3c(c2)OC(F)(F)O3)S1	66
O=C(O)c1ccc2c3c1cccc3c(=O)n1c3ccccc3nc21	65
Cc1ccc(S(=O)(=O)/C=C/C#N)cc1	98
Cc1ccc(NC2=CC(=O)c3sc(C)nc3C2=O)cc1	93

SMILES	residual activity [%]
CC(=O)c1ccc(N2CCOCC2)cc1O	91
O=C1NC(=O)/C(=C\c2ccc3nccnc3c2)S1	16
COc1cccc(-c2cc(=O)c3ccccc3o2)c1N	87
N#CCCc1ccc2c(c1)-c1[nH]c3ccc([N+](=O)[O-])cc3c1CC(=O)N2	41
COc1cc2ncnc(Nc3ccc(Oc4ccccc4)cc3)c2cc1OC	91
NC(=O)c1ccc2[nH]c(-c3ccc(Oc4ccc(Cl)cc4)cc3)nc2c1	79
COc1cc2ncnc(Nc3ccc(O)c(Br)c3)c2cc1OC	61
O=c1cc(-c2cccc3c2Sc2ccccc2S3)oc(N2CCOCC2)c1	82
Nc1cccc(-c2cc3c(Oc4cccc(O)c4)ncnc3[nH]2)c1	37
O=C(Nc1cccc(Nc2nccc(Nc3cccc(C(F)(F)F)c3)n2)c1)C1CC1	67
Oc1n[nH]c2nnc(-c3c(-c4ccccc4)nn4ccccc34)cc12	90
C[C@@H](N)[C@H]1CC[C@H](C(=O)Nc2ccncc2)CC1	103
O=C1Nc2cc(Br)ccc2/C1=C1/Nc2ccccc2/C1=N\O	82
O=Nc1c(-c2c(O)[nH]c3ccccc23)[nH]c2ccccc12	28
Nc1n[nH]c2nnc(-c3c(-c4ccccc4)nn4ccccc34)cc12	40
CCN(CC)CCCCN1c2ccccc2Oc2ccc(Cl)cc21	96
O=C(Nc1cccc(Nc2cc(Nc3cccc(C(F)(F)F)c3)ncn2)c1)C1CC1	96
